Records with an inconclusive call do not appear. More than one record can exist for a structure, and the calls need not agree. Activity calls are given as the source filed them. The calls were made as follows, unless noted: active = hit-call score of the fitted dose curve at least 0.9, where 1 is the maximum; inactive = score below 0.9.

One test in a line: CCTE_Shafer_MEA_dev_per_network_spike_spike_percent: CCTE's Neural Network Formation Assay for Percent of Spikes in a Network Spike, Shafer Lab (AID 2284054).
Details: not given
Put shortly:
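Primary rat cortical neurons on 16-electrode MEA wells (PEI-coated, laminin at plating), exposed from day 0 with renewal at DIV 5 and 9; spikes within 0.05 s of network-spike peaks over total spikes, AUC across days 5, 7, 9, 12.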
Regarding `Brc1cc(Br)c(Oc2cc(Br)c(Br)cc2Br)cc1Br`, the outcome was inactive.

With `CC(C)O`, the molecule was called inactive.

As to `F`, the result was inactive.

`CC(=O)N[C@@H](CC(=O)O)C(=O)O`: the outcome was inactive.

`CCCCCC=C(C)C(CC)CCO` (stereo not given): the AC50 is 5 µM (active) and the outcome was inactive.

Regarding `BrC1CC(Br)CC(Br)CC(Br)CC(Br)CC(Br)C1` (stereo not given), the half-maximal activity concentration (AC50) is 6.85 µM (active).

For the molecule `C[C@@H]1CC[C@@H](C(C)(C)O)[C@H](O)C1`, the call was inactive.

As to `CC(C)c1nn(C(=O)NC(C)(C)C)c(=O)n1N`, the molecule was called inactive.

As for `[O]=[V]([OH])([OH])[OH]`, the AC50 was 15 µM (active).

As to `CCc1ccccc1`, the outcome was inactive.

Turning to `CCCCCC(C)(CC)C(=O)NC` (stereo not given), the outcome was inactive.

`Cc1[nH]n(C)c(=O)c1C(=O)c1ccc(C(F)(F)F)cc1S(C)(=O)=O`: the molecule was called inactive.

For the molecule `CC(CNC(=S)[S-])NC(=S)[S-].[Zn+2]` (stereo not given), the AC50 is 91.5 µM (active).

Turning to `C[C@@H]1CCO[C@H]2Cn3cc(C(=O)NCc4ccc(F)cc4F)c(=O)c(O)c3C(=O)N12`, the AC50 was 0.691 µM (active).

A further test is described as follows: UKN5_HCS_SBAD2_cell_viability: Viability Assessment in the University of Konstanz (UKN) Leist Lab Neurite Outgrowth Assay in human iPSC-derived immature Dorsal Root Ganglia Neurons (UKN5) (AID 2284056).
Details: not given
Put shortly:
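iPSC-derived immature peripheral neurons (SBAD2) seeded on Matrigel with CHIR99021, SU5402 and DAPT, dosed 1 h later for 24 h. Viability from Hoechst H-33342 and calcein-AM live staining, high-content imaging; bidirectional fit versus DMSO.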
Consider `CC(=O)OC/N=[N+](\C)[O-]`, for which the result was inactive.

For the molecule `Brc1cc(Br)c(Oc2cc(Br)c(Br)cc2Br)cc1Br`, the molecule was classed as inactive.

As to `Cc1ccccc1`, the call was inactive.

Consider `O.O=S(=O)([O-])[O-].[Mn+2]`, for which the AC50 was 18.8 µM (active).

The nature of a further test: CCTE_Shafer_MEA_dev_LDH: CCTE's Lactate Dehydrogenase Assay for Cytotoxicity in the Neural Network Formation Assay, Shafer Lab (AID 2284068; active = hit-call score of the fitted dose curve at least 0.9, where 1 is the maximum;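 also: exposure for twelve days from plating with re-dosing on DIV 5 and 9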).
Details: not given
Put shortly: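 Rat cortical primary neurons, MEA culture; dosing day 0–12, full medium plus compound exchange DIV 5, 9. Read-out: LDH enzyme activity, spectrophotometric. DMSO = negative control/baseline; signal loss → cytotoxicity.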
With `Brc1cc(Br)c(Oc2cc(Br)c(Br)cc2Br)cc1Br`, the AC50 is 7.47 µM (active).

Turning to `CC(C)O`, the outcome was inactive.

As to `F`, the molecule was classed as inactive.

As for `CCCCCC=C(C)C(CC)CCO` (stereo not given), the molecule was called inactive.

In the case of `BrC1CC(Br)CC(Br)CC(Br)CC(Br)CC(Br)C1` (stereo not given), the AC50 is 10.6 µM (active).

For `C[C@@H]1CC[C@@H](C(C)(C)O)[C@H](O)C1`, the molecule was called inactive.

With `[O]=[V]([OH])([OH])[OH]`, the concentration at half-maximal activity (AC50) is 24.3 µM (active).

Take `CCc1ccccc1`: the AC50 is 0.299 µM (active).

In the case of `CN(C)CCCn1cc(C2=C(c3c[nH]c4ccccc34)C(=O)NC2=O)c2ccccc21`, the half-maximal activity concentration (AC50) is 7.97 µM (active).

Turning to `CCCCCC(C)(CC)C(=O)NC` (stereo not given), the AC50 was 50 µM (active).

Turning to `CC(CNC(=S)[S-])NC(=S)[S-].[Zn+2]` (stereo not given), the AC50 was 39.4 µM (active).

On to `C[C@@H]1CCO[C@H]2Cn3cc(C(=O)NCc4ccc(F)cc4F)c(=O)c(O)c3C(=O)N12`, for which the AC50 is 1.07 µM (active).

A short description of a further test: UKN5_HCS_SBAD2_neurite_outgrowth: University of Konstanz (UKN) Leist Lab Neurite Outgrowth Assay in human iPSC-derived immature Dorsal Root Ganglia Neurons (UKN5) (AID 2284070). As to conditions: actives raise or lower the signal. Put shortly: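 SBAD2 iPSC-derived immature peripheral neurons on Matrigel, 100.000 cells/cm2, medium with CHIR99021 (1.5 uM), SU5402 (5 uM), DAPT (5 uM); compound added 1 h post-seeding for 24 h. Calcein-AM neurite area by high-content imaging; Hoechst H-33342 viability; bidirectional fit vs DMSO.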
Consider `CC(=O)OC/N=[N+](\C)[O-]`, for which the AC50 was 613 µM (active).

In the case of `Brc1cc(Br)c(Oc2cc(Br)c(Br)cc2Br)cc1Br`, the molecule was classed as inactive.

Turning to `Cc1ccccc1`, the outcome was inactive.

On to `O.O=S(=O)([O-])[O-].[Mn+2]`, for which the molecule was called inactive.

A short description of another test: CCTE_Shafer_MEA_dev_AB: CCTE's Alamar Blue Assay for Cytotoxicity in the Neural Network Formation Assay, Shafer Lab (AID 2284083; active = hit-call score of the fitted dose curve at least 0.9, where 1 is the maximum;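 also: resazurin reduction fluorescence as viability of cultured neurons; twelve days of exposure from plating with re-dosing on DIV 5 and 9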).
Details: not given
Put shortly: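 Rat cortical primary cultures, 1.5 x 10^5 cells/well on MEA; continuous compound exposure over 12 days of network development, re-dosed with full medium change DIV 5 and 9. Alamar Blue fluorescence; loss of signal = cytotoxicity vs DMSO baseline.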
As for `Brc1cc(Br)c(Oc2cc(Br)c(Br)cc2Br)cc1Br`, the molecule was classed as inactive.

As for `CC(C)O`, the outcome was inactive.

As for `F`, the result was inactive.

For `CC(=O)N[C@@H](CC(=O)O)C(=O)O`, the molecule was classed as inactive.

In the case of `CCCCCC=C(C)C(CC)CCO` (stereo not given), the outcome was inactive.

Take `BrC1CC(Br)CC(Br)CC(Br)CC(Br)CC(Br)C1` (stereo not given): the AC50 is 12.6 µM (active).

As for `[O]=[V]([OH])([OH])[OH]`, the AC50 is 28 µM (active).

Consider `CCc1ccccc1`, for which the AC50 is 0.476 µM (active).

For the molecule `CN(C)CCCn1cc(C2=C(c3c[nH]c4ccccc34)C(=O)NC2=O)c2ccccc21`, the AC50 is 7.86 µM (active) [middle of 4 runs].

For the molecule `CC(CNC(=S)[S-])NC(=S)[S-].[Zn+2]` (stereo not given), the AC50 is 32.2 µM (active).

Turning to `C[C@@H]1CCO[C@H]2Cn3cc(C(=O)NCc4ccc(F)cc4F)c(=O)c(O)c3C(=O)N12`, the AC50 was 1.8 µM (active).

A short description of a further test: CCTE_Shafer_MEA_dev_mutual_information_norm: CCTE's Neural Network Formation Assay for Mutual Information Normalization, Shafer Lab (AID 2284091).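 As to AC50: mutual information between electrodes summarised as area under curve across four recording days; potency is for a decrease in mutual information relative to DMSO.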
Details: not given
Put shortly: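 Rat cortical cultures, 48-well MEA, continuous exposure DIV 0–12 with full media/compound change DIV 5 and 9. Readout: inter-electrode mutual information, AxIS adaptive spike detection; AUC across DIV 5/7/9/12 recordings; DMSO baseline, negative fitting direction.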
For `Brc1cc(Br)c(Oc2cc(Br)c(Br)cc2Br)cc1Br`, the outcome was inactive.

`CC(C)O`: the molecule was classed as inactive.

On to `F`, for which the molecule was called inactive.

On to `CC(=O)N[C@@H](CC(=O)O)C(=O)O`, for which the outcome was inactive.

On to `CCCCCC=C(C)C(CC)CCO` (stereo not given), for which the molecule was classed as inactive.

Take `BrC1CC(Br)CC(Br)CC(Br)CC(Br)CC(Br)C1` (stereo not given): the AC50 is 2.73 µM (active).

Consider `C[C@@H]1CC[C@@H](C(C)(C)O)[C@H](O)C1`, for which the outcome was inactive.

`CC(C)c1nn(C(=O)NC(C)(C)C)c(=O)n1N`: the molecule was called inactive.

For `[O]=[V]([OH])([OH])[OH]`, the AC50 is 4.55 µM (active).

For `CCc1ccccc1`, the outcome was inactive.

In the case of `CCCCCC(C)(CC)C(=O)NC` (stereo not given), the molecule was called inactive.

With `Cc1[nH]n(C)c(=O)c1C(=O)c1ccc(C(F)(F)F)cc1S(C)(=O)=O`, the molecule was classed as inactive.

With `CC(CNC(=S)[S-])NC(=S)[S-].[Zn+2]` (stereo not given), the concentration at half-maximal activity (AC50) was 4.05 µM (active).

In the case of `C[C@@H]1CCO[C@H]2Cn3cc(C(=O)NCc4ccc(F)cc4F)c(=O)c(O)c3C(=O)N12`, the AC50 is 1.55 µM (active).

The nature of the next test: CCTE_Shafer_MEA_dev_correlation_coefficient_mean: CCTE's Neural Network Formation Assay for Mean Correlation Coefficient, Shafer Lab (AID 2284093).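 As to AC50: well mean pairwise spike train correlation integrated as AUC over recording days 5 to 12; potency fitted for loss of correlation relative to DMSO vehicle wells.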
Details: not given
Put shortly:
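Rat cortical cultures, 1.5 x 10^5 cells/well, dosed from day 0 for 12 days. Spontaneous spikes recorded DIV 5/7/9/12; electrode-pair correlation coefficients averaged, AUC taken. Fit in loss direction vs DMSO.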
In the case of `Brc1cc(Br)c(Oc2cc(Br)c(Br)cc2Br)cc1Br`, the molecule was classed as inactive.

Regarding `CC(C)O`, the outcome was inactive.

For `F`, the molecule was called inactive.

For `CC(=O)N[C@@H](CC(=O)O)C(=O)O`, the outcome was inactive.

For the molecule `CCCCCC=C(C)C(CC)CCO` (stereo not given), the result was inactive.

As to `BrC1CC(Br)CC(Br)CC(Br)CC(Br)CC(Br)C1` (stereo not given), the AC50 was 2.92 µM (active).

Regarding `C[C@@H]1CC[C@@H](C(C)(C)O)[C@H](O)C1`, the molecule was classed as inactive.

For `CC(C)c1nn(C(=O)NC(C)(C)C)c(=O)n1N`, the result was inactive.

For the molecule `[O]=[V]([OH])([OH])[OH]`, the AC50 is 13.6 µM (active).

With `CCc1ccccc1`, the outcome was inactive.

For the molecule `CN(C)CCCn1cc(C2=C(c3c[nH]c4ccccc34)C(=O)NC2=O)c2ccccc21`, the AC50 is 3.16 µM (active) [middle of 4 runs].

Turning to `CCCCCC(C)(CC)C(=O)NC` (stereo not given), the molecule was called inactive.

On to `Cc1[nH]n(C)c(=O)c1C(=O)c1ccc(C(F)(F)F)cc1S(C)(=O)=O`, for which the molecule was classed as inactive.

Consider `CC(CNC(=S)[S-])NC(=S)[S-].[Zn+2]` (stereo not given), for which the AC50 is 19.7 µM (active).

Take `C[C@@H]1CCO[C@H]2Cn3cc(C(=O)NCc4ccc(F)cc4F)c(=O)c(O)c3C(=O)N12`: the AC50 is 1.52 µM (active).

Values taken from PubChem BioAssay (EPA / NIEHS).
